The source made the active and inactive calls. No rule for the calls is given here.

The nature of the assay: compounds distorting NS3 helicase fluorescence signal – biochemical, NIH Clinical Collection, artefact control for HCV NS3 helicase inhibitor project (AID 743272).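 Also: HCV NS3 helicase with a Cy5 labelled single stranded DNA probe.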 The conditions noted are these: fluorescence interference counterscreen, HCV NS3 helicase assay; hits give low values. (A counterscreen serves to expose hits that act by an unwanted route or on another target.)

Take `CC#C[C@]1(O)CC[C@H]2[C@@H]3CCC4=CC(=O)CCC4=C3[C@@H](c3ccc(N(C)C)cc3)C[C@@]21C`: the fluorescence ratio is 0.97 (inactive).
